JMJD2A Tudor = qHTS Assay for Inhibitors of JMJD2A-Tudor Domain. Lysine-specific demethylase 4A (Homo sapiens), O75164. AlphaScreen JMJD2A-Tudor / H3K4me3 peptide binding. Potency, µM (titrated, usually from 114 µM), inactives show at the top dose activity change, negative = inhibition, usual class: inhibitors. actives 4.4% (n = 390,000); note: % is set by controls: 0 for no effect and ±100 for the full control effect; nearly all actives have a fitted effect of over 50% in size
BAZ2B inh = qHTS Assay for Inhibitors of BAZ2B. actives 4.4% (n = 360,000). Bromodomain adjacent to zinc finger domain protein 2B (Homo sapiens), Q9UIF8. AlphaScreen BAZ2B-H3K14Ac peptide displacement. Potency, µM (series often up to 114 µM), without a hit: at the highest dose activity change, negative = inhibition, most hits filed as inhibitors; note: % is set by controls: 0 for no effect and ±100 for the full control effect; nearly all actives have a fitted effect of over 60% in size
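AlphaScreen luminescence quantifies BAZ2B engagement of H3K14Ac peptide; the protein and biotinylated peptide are both at 50 nM final, buffer PBS pH 7.4 with 0.01% Tween-20, all steps at room temperature.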
G9a inh = qHTS Assay for Inhibitors of Histone Lysine Methyltransferase G9a. Histone-lysine N-methyltransferase EHMT2 (Homo sapiens), Q96KQ7. G9a H3K9 monomethylation, AlphaScreen, 2 h. Potency, µM (highest dose often 102 µM), inactives show at the highest dose activity, negative = inhibition, actives largely listed as inhibitors. actives 8.8% (n = 350,000). AID 504332, 2011; note: % is set by controls: 0 for no effect and ±100 for the full control effect; nearly all actives have a fitted effect of over 75% in size
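Signal arises when biotinylated H3K9 peptide, once monomethylated, bridges streptavidin donor and antibody-captured acceptor beads. Enzyme at 20 nM was preincubated 15 min with test compounds; peptide 500 nM and SAM 20 uM then reacted for 2 h.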
HP1b binding inh = HTS for Inhibitors of HP1-beta Chromodomain Interactions with Methylated Histone Tails; Chromobox protein homolog 1 (Homo sapiens), P83916; actives 0.56% (n = 390,000); AlphaScreen HP1-beta / biotin-H3K9me3 peptide binding; Potency, µM (highest dose often 114 µM), inactives show at the highest dose activity change, negative = inhibition, usual class: inhibitors; AID 540317, 2011; note: nearly all actives have a fitted effect of over 70% in size
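AlphaScreen: HP1-beta (50 nM) preformed 30 min with biotin-H3(1-18)K9me3 peptide (50 nM) in PBS pH 7.4, 0.01% Tween-20. Compound added for 30 min at RT, then streptavidin donor/nickel chelate acceptor beads (10 ug/mL) for 30 min.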
L3MBTL1 block = qHTS Assay for the Inhibitors of L3MBTL1; Potency, µM (titrated, usually from 57.1 µM), without a hit: top-dose activity, negative = inhibition, actives largely listed as inhibitors; AID 485360, 2010; AlphaScreen L3MBTL1–H3K9me1 peptide binding; actives 0.66% (n = 230,000); note: % is set by controls: 0 for no effect and ±100 for the full control effect; nearly all actives have a fitted effect of over 60% in size
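Displacement of a biotinylated histone H3(1-15) peptide monomethylated at Lys9 (75 nM) from L3MBTL1 (50 nM) was measured by AlphaScreen after a 30 min room-temperature compound incubation; cefsulodin titration served as intraplate control.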
GLS inh = qHTS for Inhibitors of Glutaminase (GLS); GLS enzymatic activity, qHTS titration; Potency, µM (doses to about 45.5 µM), for the others: top-dose activity change, negative = inhibition, hits mostly inhibitors; actives 0.21% (n = 410,000); AID 624170, 2012; note: % is set by controls: 0 for no effect and ±100 for the full control effect
Target sequence (O94925 whole entry, looked up): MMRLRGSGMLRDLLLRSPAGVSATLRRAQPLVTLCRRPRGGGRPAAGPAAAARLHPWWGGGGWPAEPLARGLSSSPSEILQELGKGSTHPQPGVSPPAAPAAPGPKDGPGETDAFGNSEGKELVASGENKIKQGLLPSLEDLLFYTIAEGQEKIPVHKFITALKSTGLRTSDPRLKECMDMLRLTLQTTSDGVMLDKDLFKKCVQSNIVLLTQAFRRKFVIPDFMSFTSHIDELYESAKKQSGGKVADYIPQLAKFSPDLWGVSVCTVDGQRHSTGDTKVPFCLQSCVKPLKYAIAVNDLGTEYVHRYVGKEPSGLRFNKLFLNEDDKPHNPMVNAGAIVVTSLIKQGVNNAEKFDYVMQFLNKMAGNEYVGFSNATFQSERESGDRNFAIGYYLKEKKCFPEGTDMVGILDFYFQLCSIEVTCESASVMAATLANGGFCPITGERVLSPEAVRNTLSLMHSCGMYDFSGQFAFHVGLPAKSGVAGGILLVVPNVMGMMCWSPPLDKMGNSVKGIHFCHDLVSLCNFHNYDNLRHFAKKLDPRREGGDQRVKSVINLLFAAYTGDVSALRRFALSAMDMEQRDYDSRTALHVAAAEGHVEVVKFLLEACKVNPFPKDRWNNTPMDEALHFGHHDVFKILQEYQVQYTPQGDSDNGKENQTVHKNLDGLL
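Two-point fluorescence kinetic (t0, 30 min RT) for hKGA; glutamate detected via glutamate oxidase–HRP–Amplex Red. Substrate: 1 mM L-glutamine solution; buffer 45 mM KH2PO4, pH 8.2.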
* marks the source's active call; other numbers are inactive results; [ ] = remark or other dose. This is a sample that favours compounds with a hit; in the whole collection about 10% have one here. Calls come from the whole dose curve; as a rule, active = well fitted curve in the direction sought with a large enough effect; inconclusive = small, poorly fitted or top-dose-only effect, or another doubt; inactive = no such curve, though single readings can be large; an effect the other way counts as inactive or inconclusive. Potency is the fitted concentration of half-maximal effect.

For O=C(Nc1cccc(Cl)c1Cl)c1cc2nc(-c3ccc4c(c3)OCO4)cc(C(F)(F)F)n2n1 the results were JMJD2A Tudor -9.3%, BAZ2B inh -13.0%, G9a inh 1.3%[59 µM], HP1b binding inh 11.8% and GLS inh 0.6%.
Screening CC(C)(C)OC(=O)N1CCC(c2nnc(SCc3cccc(Cl)c3)o2)CC1 returned JMJD2A Tudor 39.2%, BAZ2B inh 75.8%, G9a inh 70.3%[59 µM], HP1b binding inh 61.4% and GLS inh -13.5%.
Screening CC1CC(C)CN(C(=O)c2cccc(S(=O)(=O)Nc3cc(C(F)(F)F)ccc3Cl)c2)C1 (stereo not given) returned JMJD2A Tudor -17.4%, BAZ2B inh 79.4µM*, G9a inh inconclusive, HP1b binding inh 25.8%, L3MBTL1 block 0.4% and GLS inh 14.2%.
O=C(Cc1c(Cl)cccc1Cl)OCc1ccccn1 was read as JMJD2A Tudor 14.7%, BAZ2B inh 2.2%, G9a inh 10.5%, HP1b binding inh 16.7% and GLS inh 0.0%.
For COc1ccc(OC)c(NC(=O)Cc2c(C(=O)O)n(C)c3ccc(C)cc23)c1 the results were JMJD2A Tudor -25.3%, BAZ2B inh -25.7%, G9a inh -14.7%[59 µM], HP1b binding inh 17.0% and GLS inh -1.1%.
Cc1ccc(NC(=O)CN2C(=O)S/C(=C\c3ccccn3)C2=O)cc1 was read as JMJD2A Tudor -3.4%, BAZ2B inh 3.8%, G9a inh -12.2%[59 µM], HP1b binding inh 37.4%, L3MBTL1 block 13.6% and GLS inh 2.0%.
For Cc1ccc(NC(=O)C(OC(=O)c2ccc(F)cc2)c2ccccc2)cc1Cl (stereo not given) the results were JMJD2A Tudor -11.6%, BAZ2B inh 3.5%, G9a inh 21.3%[59 µM], HP1b binding inh 31.8%, L3MBTL1 block 6.4% and GLS inh -3.6%.
O=C(COC(=O)c1ccc(Cl)nc1)Nc1ccc(S(=O)(=O)N2CCCC2)cc1 was read as JMJD2A Tudor -10.5%, BAZ2B inh 9.5%, G9a inh 44.7µM*, HP1b binding inh 47.6%, L3MBTL1 block -1.9% and GLS inh -16.5%.
`C=CCn1c(C(CCCC)CC(C)O)n[nH]c1=S` (stereo not given) gave JMJD2A Tudor inconclusive, BAZ2B inh 3.5%, G9a inh inconclusive, HP1b binding inh 28.9%, L3MBTL1 block 18.1% and GLS inh 0.4%.
Screening CCCN(CCC)C(=O)Cn1c(=O)n(-c2ccccc2)c(=O)c2c3c(sc21)CCCC3 returned JMJD2A Tudor -4.4%, BAZ2B inh -3.3%, G9a inh -4.1%[59 µM], HP1b binding inh 30.0% and GLS inh -3.7%.
`Cn1cccc1Cc1nnc(SCC(=O)NCc2ccc(F)cc2)n1-c1ccc(F)cc1` gave JMJD2A Tudor -28.9%, BAZ2B inh inconclusive, G9a inh 50.1µM*, HP1b binding inh 15.8%, L3MBTL1 block -11.6% and GLS inh 10.3%.
For COc1ccc(CN(C)c2ccc(-c3nc(-c4ccc(OC)c(OC)c4)no3)cc2[N+](=O)[O-])cc1 the results were JMJD2A Tudor -18.2%, BAZ2B inh -5.4%, G9a inh -6.4%[59 µM], HP1b binding inh 28.7% and GLS inh 3.5%.
Screening Cc1ccc(-n2ncc3c(N4CCC(C)CC4)ncnc32)cc1C returned JMJD2A Tudor 26.3%, BAZ2B inh 50.0%, G9a inh 23.1%[59 µM], HP1b binding inh 80.2% and GLS inh -0.5%.
Screening NS(=O)(=O)c1ccc(CNC(=S)NC2CC2)cc1 returned JMJD2A Tudor -7.2%, BAZ2B inh inconclusive, G9a inh 28.2µM*, HP1b binding inh -9.6%, L3MBTL1 block 1.1% and GLS inh 9.8%.
For CCOc1ccc(Sc2cc(C(=O)NC(C)c3ccccc3)c3ccccc3n2)cc1 (stereo not given) the results were JMJD2A Tudor -19.6%, BAZ2B inh -1.5%, G9a inh -3.5%[59 µM], HP1b binding inh 7.8% and GLS inh -4.2%.
Screening CC1(C)NC(=O)N(CCOc2cccc(Cl)c2Cl)C1=O returned JMJD2A Tudor -1.9%, BAZ2B inh 6.6%, G9a inh 8.0%[59 µM], HP1b binding inh 64.1%, L3MBTL1 block -0.3% and GLS inh 0.1%.
Screening O=[N+]([O-])c1cc2oc3c(c2c(C=NCc2ccccc2)c1O)CCCC3 returned JMJD2A Tudor 70.8µM*, BAZ2B inh -30.2%, G9a inh 3.2%[59 µM], HP1b binding inh inconclusive, L3MBTL1 block 1.4% and GLS inh inconclusive.
For CC(O)CSc1nc2c(c(=O)[nH]c(=O)n2C)n1Cc1ccccc1Cl (stereo not given) the results were JMJD2A Tudor -13.0%, BAZ2B inh 1.6%, G9a inh 44.7µM*, HP1b binding inh 2.0%, L3MBTL1 block 4.8% and GLS inh 0.9%.
`COc1cccc(OCCCCN2CCCCC2)c1` gave JMJD2A Tudor 8.91µM*, BAZ2B inh inconclusive, G9a inh inconclusive, HP1b binding inh -2.7%, L3MBTL1 block -13.6% and GLS inh 3.0%.
For CCn1cc(C(=O)N2CCN(c3ccccc3)CC2)c(=O)c2cc(S(=O)(=O)N3CCC(C)CC3)ccc21 the results were JMJD2A Tudor inconclusive, G9a inh inconclusive, HP1b binding inh -16.4% and GLS inh 5.1%.
`CCOc1ccc(S(=O)(=O)Nc2ncn[nH]2)cc1` gave JMJD2A Tudor -7.0%, BAZ2B inh -1.0%, G9a inh 20.6%, HP1b binding inh 8.7% and GLS inh -11.7%.
O=C1CN(C(=O)c2ccc(S(=O)(=O)N3CCCCC3)cc2)C(c2ccc(F)cc2)c2cc(Br)ccc2N1 (stereo not given) was read as JMJD2A Tudor -21.5%, BAZ2B inh -5.0%, G9a inh inconclusive, HP1b binding inh 15.4% and GLS inh -12.8%.
Screening O=C(NCc1ccco1)C1CCN(c2nc3ccccc3n2Cc2ccc(F)cc2)CC1 returned JMJD2A Tudor inconclusive, BAZ2B inh inconclusive, G9a inh 79.4µM*, HP1b binding inh -6.4% and GLS inh 5.8%.
`O=C(NNc1cc(Cl)ccc1Cl)c1cccs1` gave JMJD2A Tudor -12.5%, BAZ2B inh 17.2%, G9a inh 56.2µM*, HP1b binding inh 19.2%, L3MBTL1 block -19.1% and GLS inh 12.6µM*.
For CCOC(=O)C1=C(C)N=c2s/c(=C/c3ccc(OCC(=O)O)cc3)c(=O)n2C1c1ccc(OC)cc1OC (stereo not given) the results were JMJD2A Tudor 50.1µM*, BAZ2B inh 35.5µM*, G9a inh 50.1µM*, HP1b binding inh -9.5%, L3MBTL1 block -7.0% and GLS inh 8.4%.
`COc1ccc(N2CCN(c3ccnc4cc(Cl)ccc34)CC2)cc1` gave JMJD2A Tudor 35.5µM*, BAZ2B inh 39.8µM*, G9a inh 31.6µM*, HP1b binding inh 39.8µM* and GLS inh 26.2%.
Cc1ccccc1NC(=O)Cn1nc(-c2ccc(F)cc2)c2cnc3ccccc3c21 was read as JMJD2A Tudor -19.3%, BAZ2B inh -11.3%, G9a inh -0.4%[59 µM], HP1b binding inh 24.9% and GLS inh -3.8%.
Screening COc1ccc(-c2nc(=S)[nH][nH]2)cc1OC returned JMJD2A Tudor 2.82µM*, BAZ2B inh 56.2µM*, G9a inh 0.562µM*, HP1b binding inh inconclusive, L3MBTL1 block 10.1% and GLS inh -11.8%.
